# Laboratory results as given in ChEMBL document CHEMBL3988442, “University of Dundee, Small-Polar-MMV Screening Library” (2021).
# Biological target: Shiga toxin 2 (Escherichia coli O157:H7) (UniProt P09385+P09386)
# Experiment: E. coli 0.157:H7 Shiga Toxin SOP - stx2 screening assay
# Assay type: functional
# Design: scale not given: direction of the effect not stated beside the values
# Conditions: 30 µM
row,SMILES,Percent Effect
1,CCCc1n[nH]cc1C(=O)N1CCC(c2nccn2CCOC)CC1,10%
2,Cn1ccnc1CN1CCOCC(Cc2ccccn2)C1 (configuration not stated),17.1%
3,COCC(=O)N1CCC[C@]2(C(=O)N(C)C)CN(c3ccccn3)C[C@@H]2C1,-6.93%
4,COc1ccc(C2Nc3ccccc3C3=NCCCN32)cc1OC (configuration not stated),-2.36%
5,O=C(NCc1ccoc1)NC1CCCN(c2ncccn2)C1 (configuration not stated),15.2%
6,CCOc1ncccc1C(=O)N(C)Cc1ncc(C)c(OC)c1C,19.7%
7,CCc1cc(C(=O)N2CCC(Nc3ccc(C)nn3)CC2)sc1C,-27.9%
